From PubChem BioAssay (NCI) come the findings set out here.

The panel holds about 83,000 compounds, 20% with a hit somewhere; the sample as a whole holds those more often.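 The endpoint reported here, percent growth, reads 100 for growth as untreated, 0 for no net growth and -100 for all cells dead.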 Unmarked numbers belong to inactive results. The source made the active and inactive calls. The calls were made as follows: active = growth percent below 10; inactive = the rest.

What all share (experiment): NCI-60 one-dose screen, 48 h (100 = growth as untreated, 0 = no growth, -100 = all killed)
What all share (settings): 10 µM unless noted

Experiment [1] concerns NCI-H23 lung.
For experiment [2], the system named is NCI-H226 lung.
The test system of experiment [3] is NCI-H322M lung.
The test system of experiment [4] is HOP-62 NSCLC.
In experiment [5] the test system is NCI-H460 lung.
Experiment [6] relates to NCI-H522 lung.
Experiment [7] has as its system A549/ATCC NSCLC.
For experiment [8], the system named is 786-0 renal.
Experiment [9] relates to COLO 205 colon.

Consider `c1cn2c(ccc3nc(-c4cn[nH]c4)c4c(c32)CCCC4)n1`, for which the growth in experiment [1] was 69.2%; in experiment [2], 73.6%; in [3], 75.8%; in experiment [4], 71.8%; in [5], 43.9%; in experiment [6], 62.8%. In addition, the results for the growth in [7], in experiment [8] and in experiment [9] were 62.5%, 55.3% and 95.5%, respectively.

As to `N#C/C(=C\c1ccc(-c2ccc(Cl)cc2Cl)o1)c1ccc(F)cc1`, the growth is 87.7% in experiment [1]; 5.86% (active) in experiment [2]; 93.4% in [3]; 82.2% in [4]; 90.7% in experiment [5]; 88.1% in experiment [6]. In addition, the values for the growth in experiment [7], in experiment [8] and in experiment [9] were 100%, 94% and 100%, respectively.

Consider `CN(Cc1ccccc1)S(=O)(=O)/N=C1\NC(=O)NC1=C(Cl)Cl`, for which the growth in [1] was 66.1%; in experiment [2], 91.7%; in experiment [3] it was 95.1%; in [4], 40.8%; in experiment [5], 17.9%; in experiment [6], -21.5% (active). For the same compound, the growth in experiment [7] is 99.4%; in experiment [8] it was 22.4%; in experiment [9], -26.1% (active).

Take `COC(=O)c1[nH]nc2c1C1(C(=O)c3cccc4cccc1c34)C(C#N)=C(N)O2` (configuration not stated): the growth in experiment [1] is 95%; in [2], 91.8%; in [3], 94.1%; in experiment [4], 97.5%; in [5], 105%; in experiment [6] it was 100%. The growth in [7] was 98.2%; in [8], 99.5%; in experiment [9], 110%.

For the compound `CS(=O)(=O)c1ccc(-c2nn(-c3ccccc3)cc2/C=N/NC(=O)c2nc(N)n[nH]2)cc1`, the growth is 96.3% in experiment [1]; 101% in experiment [2]; 104% in experiment [3]; 103% in experiment [4]; 83% in experiment [5]; 94.2% in [6]. Also, the growth in experiment [7] was 97.3%; in experiment [8] it was 96.8%; in experiment [9], 96.3%.

Take `CCNC(=O)N1CCc2cc(OC)c(OCCc3ccc(OC)cc3)cc2C1c1ccc([N+](=O)[O-])cc1C` (configuration not stated): the growth was 21.2% in experiment [1]; 38% in [2]; 45.4% in experiment [3]; 25.9% in [4]; 2.37% (active) in experiment [5]; -8.41% (active) in experiment [6]. In addition, the values for the growth in experiment [7], in [8] and in [9] were 11.7%, 18.2% and 25.8%, respectively.

Consider `CNC(=O)c1cc(Oc2ccc3nc(NC(=O)c4cccc(OC(F)(F)F)c4)sc3c2)ccn1`, for which the growth in [1] is 82.8%; in experiment [2] it was 26.5%; in [3] it was 92.6%; in [4], 78.5%; in [5] it was 75.1%; in experiment [6] it was 60.3%. Also, the growth is 77.5% in [7], 50.4% in experiment [8] and 106% in experiment [9].

With `O=C(CSc1nc2ccccc2c(=O)n1-c1ccccc1)Nc1cccc(C(=O)/C=C/c2ccccc2)c1`, the growth is 102% in [1]; 83.1% in experiment [2]; 102% in [3]; 99% in experiment [4]; 91.6% in [5]; 92% in [6]. The growth is 80.1% in [7], 98.5% in [8] and 106% in experiment [9].

Consider `O=C1CCCC2=C1C(c1c[nH]c3ccc(Br)cc13)Cc1cc(Br)ccc1N2` (configuration not stated), for which the growth in experiment [1] is 45.8%; in experiment [2] it was 68.8%; in [3] it was 54.2%; in [4], 41.2%; in experiment [5], 17.3%; in [6] it was 12.8%. Also, the values for the growth in experiment [7], in experiment [8] and in experiment [9] were 43.7%, 41.2% and 42.5%, respectively.

With `CCOc1cccc(-c2nc3sccn3c2-c2ccnc(S(C)(=O)=O)n2)c1`, the growth is 99.1% in experiment [1]; 94% in experiment [2]; 93.1% in experiment [3]; 100% in [4]; 76.8% in [5]; 98.9% in [6]. Besides, the growth in experiment [7] was 102%; in experiment [8], 103%; in experiment [9] it was 99.9%.

On to `COc1ccc(/C=C/C(=O)c2cccc(NC(=O)CSc3nc4ccccc4c(=O)n3-c3ccccc3)c2)cc1OC`, for which the growth in [1] was 106%; in [2], 93.2%; in experiment [3], 105%; in [4], 111%; in experiment [5] it was 100%; in experiment [6], 96.9%. The growth is 91.5% in [7], 103% in experiment [8] and 123% in experiment [9].

On to `COc1ccc([C@H]2[C@H](O)C(=O)N2c2cc(OC)c(OC)c(OC)c2)cc1F`, for which the growth in experiment [1] is 22.2%; in experiment [2], 32.6%; in experiment [3], 50.8%; in [4], 23.7%; in experiment [5], 4.56% (active); in experiment [6], -56% (active). Besides, the growth in experiment [7] was 18.5%; in experiment [8], 12%; in experiment [9], -79.1% (active).

Take `NC(N)=Nc1ccc(Oc2cccc(Nc3ccc(Br)c(C(F)(F)F)c3)c2)cn1`: the growth was -61% (active) in experiment [1]; -78.1% (active) in experiment [2]; -43.6% (active) in experiment [3]; -46.1% (active) in experiment [4]; -76.9% (active) in experiment [5]; -64.8% (active) in experiment [6]. For the same compound, the figures for the growth in experiment [7], in experiment [8] and in experiment [9] were -23.9% (active), -67.8% (active) and -73.2% (active), respectively.

For `CCO/C=N/C1=C(C#N)C(c2ccc(F)cc2)c2sc3c(C)cccc3c2O1` (configuration not stated), the growth was 27.1% in experiment [1]; 54.3% in experiment [2]; 37.6% in experiment [3]; 28.3% in experiment [4]; 4.32% (active) in [5]; 7.88% (active) in experiment [6]. Further, the growth in [7] was 22.4%; in experiment [8] it was 20.2%; in experiment [9], 15.5%.

With `COc1ccc(NCc2cn(-c3ccc(C(=O)O)cc3)nc2-c2cc(C(F)(F)F)cc(C(F)(F)F)c2)cc1`, the growth is 104% in [1]; 107% in experiment [2]; 94% in [3]; 104% in [4]; 93.6% in experiment [5]; 94.4% in experiment [6]. Further, the growth in experiment [7] was 87.7%; in [8] it was 102%; in [9], 110%.

As to `CCNC(=O)N1CCc2cc(OC)c(OCCc3ccc(OC)cc3)cc2C1c1ccc(OC)cc1C` (configuration not stated), the growth in experiment [1] is 29%; in experiment [2], 33.5%; in experiment [3], 40.1%; in experiment [4] it was 20.3%; in [5] it was 1.22% (active); in experiment [6], -8.18% (active). Besides, the growth in experiment [7] is 13.8%; in experiment [8] it was 9.54% (active); in [9], 27.6%.

Consider `O=c1c2ccccc2nc(COc2ccccc2)n1NS(=O)(=O)c1ccc(Cl)cc1`, for which the growth in experiment [1] was 82.8%; in experiment [2], 83%; in experiment [3] it was 82.9%; in experiment [4] it was 75%; in experiment [5], 96.1%; in experiment [6], 69.4%. The values for the growth in experiment [7], in [8] and in experiment [9] were 86%, 107% and 95%, respectively.

Consider `CCOC(=O)c1c(Nc2ccccc2)nn2c(-c3ccc(OC)cc3)ccnc12`, for which the growth is 86% in experiment [1]; 93.5% in experiment [2]; 87.1% in experiment [3]; 95.3% in experiment [4]; 93.5% in experiment [5]; 88.1% in experiment [6]. The results for the growth in experiment [7], in experiment [8] and in experiment [9] were 88.7%, 64.5% and 99.9%, respectively.

For the compound `COc1cccc(C(=O)Nc2cccc(C#Cc3cccc4[nH]nc(N)c34)c2)c1`, the growth in experiment [1] is 66.7%; in [2] it was 49.2%; in [3] it was 84.2%; in experiment [4], 63.4%; in [5], 44.8%; in [6], 21.1%. The results for the growth in [7], in [8] and in experiment [9] were 51.1%, 80.2% and 67.6%, respectively.

For `C#CCOC(=O)[C@@H]1CCCN1CC#C`, the growth in experiment [1] was 96.7%; in experiment [2], 81.2%; in experiment [3] it was 106%; in experiment [4], 101%; in [5], 87.8%; in [6], 96.6%. Besides, the growth in experiment [7] was 80.3%; in experiment [8], 87.8%; in experiment [9] it was 88%.

On to `O=C(Cn1c(-c2ccccc2)nc2cc(Cl)c(Cl)cc21)N=Nc1c(O)[nH]c2ccc(Cl)cc12`, for which the growth in [1] was 68.7%; in experiment [2] it was 37.3%; in [3], 94.6%; in experiment [4], 86.5%; in experiment [5] it was 65.8%; in experiment [6], 72.1%. In addition, the results for the growth in experiment [7], in experiment [8] and in experiment [9] were 73.8%, 96.2% and 66.6%, respectively.

Turning to `CCC(NC(c1cc2cccc3ccc4cccc1c4c32)c1nnnn1C(C)(C)C)C1CCCCC1` (configuration not stated), the growth is 46.6% in [1]; 75% in experiment [2]; 79.3% in [3]; 69.7% in experiment [4]; 31.2% in [5]; 60.1% in experiment [6]. Further, the growth was 69.7% in experiment [7], 67.3% in experiment [8] and 78.6% in experiment [9].

Turning to `CC(C)(C)CC(C)(C)n1nnnc1C(Nc1nccs1)c1cc2cccc3ccc4cccc1c4c32` (configuration not stated), the growth is 102% in [1]; 3.26% (active) in [2]; 93.9% in [3]; 89% in experiment [4]; 103% in [5]; 96.8% in experiment [6]. Moreover, the values for the growth in experiment [7], in experiment [8] and in [9] were 107%, 102% and 114%, respectively.

As to `C=C(C=O)[C@@H]1CC[C@]2(C)[C@H](CC=C3[C@H]4[C@@H](C)[C@H](C)CC[C@]4(C(=O)OC)CC[C@]32C)[C@@]1(C)CCC#N`, the growth in experiment [1] is -6.81% (active); in experiment [2] it was -44.8% (active); in experiment [3], 32.9%; in experiment [4], 20.7%; in experiment [5], 1.89% (active); in [6], -1.56% (active). Also, the growth in experiment [7] was 80.6%; in experiment [8], 5.57% (active); in experiment [9] it was 3.46% (active).

As for `COC(=O)c1[nH]nc2c1C1(C(=O)N(C)c3ccccc31)C(C#N)=C(N)O2` (configuration not stated), the growth was 93.4% in experiment [1]; 99.2% in experiment [2]; 94.1% in [3]; 118% in experiment [4]; 106% in experiment [5]; 99.5% in experiment [6]. The growth was 101% in [7], 102% in [8] and 110% in [9].

Turning to `Cc1cc(C)c2sc(=O)n(Cc3nnc(SCCC(=O)O)o3)c2n1`, the growth in experiment [1] is 101%; in [2], 94.5%; in [3] it was 98%; in experiment [4], 98.2%; in experiment [5] it was 105%; in experiment [6] it was 100%. For the same compound, the growth was 104% in experiment [7], 104% in [8] and 124% in [9].

Turning to `NS(=O)(=O)c1ccc(Nc2cc(-c3ccccc3)nc(SCC(=O)c3ccccc3)n2)cc1`, the growth in experiment [1] is 92.5%; in experiment [2], 92.8%; in experiment [3], 90.4%; in experiment [4] it was 106%; in experiment [5], 103%; in experiment [6], 98.6%. Moreover, the growth was 98.8% in experiment [7], 96.9% in experiment [8] and 116% in [9].

Consider `C[C@@H]1C[C@H]2C(=O)O[C@@H](C)C(NC(=O)[C@H](Cc3cc(F)cc(F)c3)NC(=O)Nc3ccc(Cl)cc3F)C(=O)N3CCC[C@H]3C(=O)N3CCCC[C@H]3C(=O)N[C@@H](CO)C(=O)N2C1` (some centres not stated), for which the growth in experiment [1] is 37.9%; in experiment [2], -4.63% (active); in experiment [3], 48.6%; in [4], 33.4%; in experiment [5], 14.5%; in experiment [6], 19.4%. Besides, the growth in [7] was 26.2%; in [8], 42.2%; in experiment [9] it was -23% (active).
